Test results taken from the supplement of paper PMC9023506.
Where a name gives a salt, the structure may show the parent alone.

Test system: Danio rerio larvae (5 dpf)
Test: optomotor response to fast red moving lines, difference vs DMSO (percentage points (treated minus DMSO)); higher = more of the behaviour than the DMSO vehicle control
Details: 10 µM; exposure time: 3 h pre-incubation + 3 h imaging
Protocol: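 5-dpf wild-type zebrafish larvae were imaged in 96-well plates. They were treated with 190 Tocris FDA-approved drugs at 10 µM (1 µl/ml DMSO) for 3 h before and 3 h during imaging at 28.5 °C, 48 larvae per drug. Automated image analysis gave % time moving and optomotor responses. Values are drug group mean minus DMSO vehicle mean (n=844), in percentage points, for 10 behaviours.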

SMILES | optomotor response
Cn1nnc2c(C(N)=O)ncn2c1=O [Temozolomide] | -10.8
CCCCC(=O)N(Cc1ccc(-c2ccccc2-c2nnn[nH]2)cc1)[C@H](C(=O)O)C(C)C [Valsartan] | -0.58
CC(C)c1ccc2oc3nc(N)c(C(=O)O)cc3c(=O)c2c1 [Amlexanox] | -1.36
Nc1nc(Cl)nc2c1ncn2[C@@H]1O[C@H](CO)[C@@H](O)[C@@H]1F [Clofarabine] | -10.5
CCC(=O)O[C@]1(C(=O)SCF)[C@H](C)C[C@H]2[C@@H]3C[C@H](F)C4=CC(=O)C=C[C@]4(C)[C@@]3(F)[C@@H](O)C[C@@]21C [Fluticasone propionate] | -7.85
Cc1ccccc1C(=O)Nc1ccc(C(=O)N2CCCC(O)c3cc(Cl)ccc32)c(C)c1 (stereo not given) [Tolvaptan] | 2.23
CN1CCN2c3ncccc3Cc3ccccc3C2C1 (stereo not given) [Mirtazapine] | -5.17
Cc1cc2c(s1)Nc1ccccc1N=C2N1CCN(C)CC1 [Olanzapine] | 9.42
CC(=O)O[C@H]1C(=O)[C@@]2(C)[C@H]([C@H](OC(=O)c3ccccc3)[C@]3(O)C[C@H](OC(=O)[C@H](O)[C@@H](NC(=O)c4ccccc4)c4ccccc4)C(C)=C1C3(C)C)[C@]1(OC(C)=O)CO[C@@H]1C[C@@H]2O [Taxol] | -16.4
COCCCOc1cc(C[C@@H](C[C@H](N)[C@@H](O)C[C@H](C(=O)NCC(C)(C)C(N)=O)C(C)C)C(C)C)ccc1OC [Aliskiren hemifumarate] | 2.22
CCOc1nc2cccc(C(=O)O)c2n1Cc1ccc(-c2ccccc2-c2noc(=O)[nH]2)cc1 [Azilsartan] | -3.36
C[C@]12CCC(=O)C=C1CC[C@@H]1[C@@H]2[C@@H](O)C[C@@]2(C)[C@H]1CC[C@]2(O)C(=O)CO [Hydrocortisone] | -1.8
CCCc1nc(C(C)(C)O)c(C(=O)O)n1Cc1ccc(-c2ccccc2-c2nnn[nH]2)cc1 [Olmesartan] | -5.64
CC(c1cc2ccccc2s1)N(O)C(N)=O (stereo not given) [Zileuton] | -16.8
COc1ccccc1OCCNCC(O)COc1cccc2[nH]c3ccccc3c12 (stereo not given) [Carvedilol] | -10.6
C#C[C@]1(O)CC[C@H]2[C@@H]3CCC4=CC(=O)CC[C@@H]4[C@H]3CC[C@@]21CC [Levonorgestrel] | 9.62
CC(C)C(=O)Nc1ccc([N+](=O)[O-])c(C(F)(F)F)c1 [Flutamide] | -21.1
CC(C)(C)NC(=O)[C@@H]1C[C@@H]2CCCC[C@@H]2CN1C[C@@H](O)[C@H](Cc1ccccc1)NC(=O)[C@H](CC(N)=O)NC(=O)c1ccc2ccccc2n1 [Saquinavir mesylate] | -8.88
CC(C)(C(=O)O)c1ccc(C(O)CCCN2CCC(C(O)(c3ccccc3)c3ccccc3)CC2)cc1 (stereo not given) [Fexofenadine hydrochloride] | -0.251
CN(C)CCC[C@@]1(c2ccc(F)cc2)OCc2cc(C#N)ccc21 [Escitalopram oxalate] | -7.01

SMILES | optomotor response
COc1ccc(-c2ccc3cc(C(=O)O)ccc3c2)cc1C12CC3CC(CC(C3)C1)C2 [Adapalene] | -11.7
CN(CCOc1ccc(CC2SC(=O)NC2=O)cc1)c1ccccn1 (stereo not given) [Rosiglitazone] | -14.3
CC(=O)S[C@@H]1CC2=CC(=O)CC[C@]2(C)[C@H]2CC[C@@]3(C)[C@@H](CC[C@@]34CCC(=O)O4)[C@H]12 [Spironolactone] | -11.3
CN1CC[C@@H](NC(=O)Nc2ccc(C#N)cc2)C[C@@H]1c1nc2ccccc2[nH]1 | -0.171
CC(CCc1ccc(O)cc1)NCCc1ccc(O)c(O)c1 (stereo not given) [Dobutamine hydrochloride] | -7.53
O=C(NCC1CCCCN1)c1cc(OCC(F)(F)F)ccc1OCC(F)(F)F (stereo not given) [Flecainide acetate] | 1.94
COc1c(C)c2c(c(O)c1C/C=C(\C)CCC(=O)O)C(=O)OC2 [Mycophenolic acid] | 10.7
CCCc1nc2c(C)cc(-c3nc4ccccc4n3C)cc2n1Cc1ccc(-c2ccccc2C(=O)O)cc1 [Telmisartan] | 7.51
CCOc1ccccc1OCCN[C@H](C)Cc1ccc(OC)c(S(N)(=O)=O)c1 [Tamsulosin hydrochloride] | -10.3
CC[C@H](C)C(=O)O[C@H]1C[C@@H](C)C=C2C=C[C@H](C)[C@H](CC[C@@H]3C[C@@H](O)CC(=O)O3)[C@H]21 [Lovastatin] | -4.95
Nc1ccn([C@@H]2O[C@H](CO)[C@@H](O)C2(F)F)c(=O)n1 [Gemcitabine hydrochloride] | 5.64
COc1cc([C@@H]2c3cc4c(cc3[C@@H](O[C@@H]3O[C@@H]5CO[C@@H](C)O[C@H]5[C@H](O)[C@H]3O)[C@H]3COC(=O)[C@H]23)OCO4)cc(OC)c1O [Etoposide] | -4.84
COc1cc2ncnc(Nc3ccc(F)c(Cl)c3)c2cc1OCCCN1CCOCC1 [Iressa] | 8.7
O=C1CCc2ccc(OCCCCN3CCN(c4cccc(Cl)c4Cl)CC3)cc2N1 [Aripiprazole] | 7.59
O=C(O)c1cc(/N=N/c2ccc(S(=O)(=O)Nc3ccccn3)cc2)ccc1O [Sulfasalazine] | -5.17
CC(C)(C#N)c1cc(Cn2cncn2)cc(C(C)(C)C#N)c1 [Anastrozole] | -1.59
CNCc1ccc(-c2[nH]c3cc(F)cc4c3c2CCNC4=O)cc1 [Rucaparib camsylate] | 3.57
N#Cc1ccc2[nH]cc(CCCCN3CCN(c4ccc5oc(C(N)=O)cc5c4)CC3)c2c1 [Vilazodone hydrochloride] | -38.2
COc1cc2nc(N3CCN(C(=O)C4COc5ccccc5O4)CC3)nc(N)c2cc1OC (stereo not given) [Doxazosin mesylate] | -4.8
CCOC(=O)C1=C(COCCN)NC(C)=C(C(=O)OC)C1c1ccccc1Cl (stereo not given) [Amlodipine besylate] | 7.5
